# Results filed as inconclusive are left out. Active and inactive are the calls of the source. Calls follow the shape of the dose curve; as a rule, active = well fitted inhibition curve with a large enough effect in the polarisation, with a control signal flat (not every such curve was filed as active); inconclusive = small, poorly fitted or top-dose-only effect, or effect the other way, or a change in a side signal; inactive = no such curve, though single readings can be large or run the other way; the % refers to the polarisation.
# Target: Histone-lysine N-methyltransferase 2A (Homo sapiens) (UniProt Q03164)
# Sequence (Q03164 whole entry, looked up): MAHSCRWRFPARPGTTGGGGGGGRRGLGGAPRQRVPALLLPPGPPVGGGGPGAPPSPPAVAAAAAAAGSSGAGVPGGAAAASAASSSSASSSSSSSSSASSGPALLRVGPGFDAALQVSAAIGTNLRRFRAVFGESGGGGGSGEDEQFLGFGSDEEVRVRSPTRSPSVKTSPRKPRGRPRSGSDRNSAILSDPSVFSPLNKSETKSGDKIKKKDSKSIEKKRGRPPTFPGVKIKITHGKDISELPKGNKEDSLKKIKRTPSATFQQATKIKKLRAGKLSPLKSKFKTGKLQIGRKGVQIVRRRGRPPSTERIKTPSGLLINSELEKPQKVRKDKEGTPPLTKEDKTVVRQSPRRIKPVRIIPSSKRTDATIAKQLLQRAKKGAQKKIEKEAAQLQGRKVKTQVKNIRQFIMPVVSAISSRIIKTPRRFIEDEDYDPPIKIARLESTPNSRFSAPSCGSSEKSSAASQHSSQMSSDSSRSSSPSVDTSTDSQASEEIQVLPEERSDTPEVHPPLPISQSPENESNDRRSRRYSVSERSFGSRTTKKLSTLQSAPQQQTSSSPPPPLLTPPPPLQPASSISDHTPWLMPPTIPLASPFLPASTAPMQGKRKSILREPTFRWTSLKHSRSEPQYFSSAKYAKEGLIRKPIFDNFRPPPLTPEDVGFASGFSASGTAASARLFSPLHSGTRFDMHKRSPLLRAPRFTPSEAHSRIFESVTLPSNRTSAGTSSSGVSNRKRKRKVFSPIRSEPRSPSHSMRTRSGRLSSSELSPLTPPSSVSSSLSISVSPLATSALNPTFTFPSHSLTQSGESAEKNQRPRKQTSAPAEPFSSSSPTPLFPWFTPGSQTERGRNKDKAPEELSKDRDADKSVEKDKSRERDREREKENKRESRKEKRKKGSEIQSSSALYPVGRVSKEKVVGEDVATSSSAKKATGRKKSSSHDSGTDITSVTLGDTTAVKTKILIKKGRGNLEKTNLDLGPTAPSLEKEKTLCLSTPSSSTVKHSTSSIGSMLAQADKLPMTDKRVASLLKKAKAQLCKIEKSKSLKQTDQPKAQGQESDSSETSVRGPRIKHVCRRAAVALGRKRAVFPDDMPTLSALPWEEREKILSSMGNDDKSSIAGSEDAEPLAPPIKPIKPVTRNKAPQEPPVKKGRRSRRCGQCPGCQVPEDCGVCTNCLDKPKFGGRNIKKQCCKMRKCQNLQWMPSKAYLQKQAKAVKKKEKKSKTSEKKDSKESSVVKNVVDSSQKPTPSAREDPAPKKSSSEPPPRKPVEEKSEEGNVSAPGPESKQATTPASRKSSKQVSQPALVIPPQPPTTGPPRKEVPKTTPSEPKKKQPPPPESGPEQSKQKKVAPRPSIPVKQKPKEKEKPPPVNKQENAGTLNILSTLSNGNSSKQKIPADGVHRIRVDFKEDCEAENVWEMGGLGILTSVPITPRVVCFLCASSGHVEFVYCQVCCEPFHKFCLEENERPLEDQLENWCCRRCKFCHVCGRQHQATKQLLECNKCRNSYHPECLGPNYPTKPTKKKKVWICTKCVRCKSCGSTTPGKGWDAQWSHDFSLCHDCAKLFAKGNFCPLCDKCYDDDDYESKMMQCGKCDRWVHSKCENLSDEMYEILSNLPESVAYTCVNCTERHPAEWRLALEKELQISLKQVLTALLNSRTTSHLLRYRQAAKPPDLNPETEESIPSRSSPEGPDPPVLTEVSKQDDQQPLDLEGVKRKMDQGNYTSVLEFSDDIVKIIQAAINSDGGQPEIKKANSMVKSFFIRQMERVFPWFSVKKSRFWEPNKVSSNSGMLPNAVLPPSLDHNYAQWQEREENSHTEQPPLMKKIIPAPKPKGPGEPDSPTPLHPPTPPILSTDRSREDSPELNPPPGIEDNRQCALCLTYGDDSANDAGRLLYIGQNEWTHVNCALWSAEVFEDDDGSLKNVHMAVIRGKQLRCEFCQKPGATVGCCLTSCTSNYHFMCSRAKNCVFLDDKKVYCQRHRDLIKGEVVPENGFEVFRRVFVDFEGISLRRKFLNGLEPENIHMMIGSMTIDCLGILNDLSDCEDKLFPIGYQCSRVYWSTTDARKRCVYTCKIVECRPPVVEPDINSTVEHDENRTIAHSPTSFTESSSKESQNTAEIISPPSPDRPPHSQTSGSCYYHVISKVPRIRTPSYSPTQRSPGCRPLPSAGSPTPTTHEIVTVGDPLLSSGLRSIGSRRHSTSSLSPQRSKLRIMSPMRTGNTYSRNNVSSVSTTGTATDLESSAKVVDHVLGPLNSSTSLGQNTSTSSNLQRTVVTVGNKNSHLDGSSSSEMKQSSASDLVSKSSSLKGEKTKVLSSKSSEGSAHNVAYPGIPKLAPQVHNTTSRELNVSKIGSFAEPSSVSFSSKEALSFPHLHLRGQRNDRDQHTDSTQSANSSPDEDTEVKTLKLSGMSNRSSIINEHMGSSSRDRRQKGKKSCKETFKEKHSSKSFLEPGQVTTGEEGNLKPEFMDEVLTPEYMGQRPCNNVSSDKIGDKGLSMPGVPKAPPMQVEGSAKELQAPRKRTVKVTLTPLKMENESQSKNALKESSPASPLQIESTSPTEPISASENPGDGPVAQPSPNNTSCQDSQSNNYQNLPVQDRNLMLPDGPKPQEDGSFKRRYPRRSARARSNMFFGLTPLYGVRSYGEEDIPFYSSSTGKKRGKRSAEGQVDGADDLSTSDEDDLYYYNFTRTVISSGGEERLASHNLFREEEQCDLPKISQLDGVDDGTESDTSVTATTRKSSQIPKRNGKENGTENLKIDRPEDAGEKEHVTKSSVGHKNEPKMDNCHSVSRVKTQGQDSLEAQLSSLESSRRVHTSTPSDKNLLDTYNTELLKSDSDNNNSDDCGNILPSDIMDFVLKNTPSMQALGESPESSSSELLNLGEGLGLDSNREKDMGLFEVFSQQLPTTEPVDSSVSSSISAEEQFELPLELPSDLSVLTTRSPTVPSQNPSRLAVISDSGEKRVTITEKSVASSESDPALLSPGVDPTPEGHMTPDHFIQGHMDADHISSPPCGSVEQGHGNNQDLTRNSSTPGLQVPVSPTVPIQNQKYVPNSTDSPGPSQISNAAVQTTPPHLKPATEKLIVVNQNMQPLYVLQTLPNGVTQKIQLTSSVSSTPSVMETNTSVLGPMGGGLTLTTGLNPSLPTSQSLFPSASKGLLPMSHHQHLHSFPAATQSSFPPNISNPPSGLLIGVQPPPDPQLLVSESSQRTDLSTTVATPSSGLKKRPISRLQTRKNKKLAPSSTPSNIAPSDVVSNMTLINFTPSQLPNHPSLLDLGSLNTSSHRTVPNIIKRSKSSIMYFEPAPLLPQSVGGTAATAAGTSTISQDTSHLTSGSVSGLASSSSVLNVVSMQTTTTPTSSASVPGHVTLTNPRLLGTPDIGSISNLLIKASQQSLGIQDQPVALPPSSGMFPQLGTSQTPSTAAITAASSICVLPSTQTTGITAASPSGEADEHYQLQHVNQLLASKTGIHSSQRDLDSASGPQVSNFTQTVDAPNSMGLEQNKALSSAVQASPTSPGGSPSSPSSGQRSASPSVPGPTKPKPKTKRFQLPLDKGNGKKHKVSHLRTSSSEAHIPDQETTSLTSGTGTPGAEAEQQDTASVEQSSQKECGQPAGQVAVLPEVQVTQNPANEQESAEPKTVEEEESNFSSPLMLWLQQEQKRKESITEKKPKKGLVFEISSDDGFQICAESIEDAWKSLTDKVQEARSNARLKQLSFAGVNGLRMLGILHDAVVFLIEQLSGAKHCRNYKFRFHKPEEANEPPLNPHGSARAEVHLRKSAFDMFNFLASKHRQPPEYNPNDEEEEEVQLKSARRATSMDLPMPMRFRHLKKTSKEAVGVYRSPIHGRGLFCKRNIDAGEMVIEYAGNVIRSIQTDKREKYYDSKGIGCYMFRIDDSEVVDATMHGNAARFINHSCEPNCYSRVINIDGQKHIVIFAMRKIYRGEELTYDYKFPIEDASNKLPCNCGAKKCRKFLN
# Assay: Confirmation of Inhibitors Targeting the Menin-MLL Interaction in MLL Related Leukemias: Competition With Fluorescein Labeled MLL-derived Peptide
# Details: Fluorescence polarization, fluorescein-MLL peptide displacement from menin
# Text: qHTS Assay for Inhibitors Targeting the Menin-MLL Interaction in MLL Related Leukemias
# NIH Chemical Genomics Center [NCGC]
# NIH Molecular Libraries Probe Centers Network [MLPCN]
# Assay Submitter (PI): Jolanta Grembecka, Tomasz Cierpicki, University of Virginia
# Translocations of the MLL (Mixed Lineage Leukemia) gene are frequently found in human leukemias affecting both children and adults. Fusion of MLL to one of more than 60 genes results in generation of oncogenic proteins upregulating Hox genes, which are vital to blood cell development. Patients harboring fusion of the MLL gene suffer from aggressive leukemias and respond poorly to available therapies. All of the oncogenic fusion proteins have a preserved N-terminal fragment of MLL that has been identified to interact with menin. It has been recently discovered that association with menin is critical to the leukemogenic activity of the MLL fusion oncoproteins. Selective targeting of the menin-MLL interaction could provide an attractive therapeutic approach to develop novel drugs for MLL-related leukemias. Small molecules blocking the menin-MLL interaction should reverse the oncogenic potential of MLL fusion proteins.
# We have developed and optimized a fluorescence polarization-based assay for the identification of Menin-MLL inhibitors. […]
# 5. Read fluorescence polarization for each label using the PerkinElmer Envision. […]
# Potency is read from the fitted curve at half-maximal effect.
structure (smiles),measurement,value
c1cc2cc(c1)C[n+]1ccc(c3ccccc31)NCc1ccc(cc1)CNc1cc[n+](c3ccccc13)C2,Potency,126 µM (active)
